Measured values taken from PubChem BioAssay (NCATS).
Results filed as inconclusive are left out. Active and inactive are the calls of the source. Unless noted, the call rests on the fitted dose curve.

What was measured:
[1] = target: Estrogen receptor (Homo sapiens) (UniProt P03372); test: qHTS assay for small molecule antagonists of estrogen receptor alpha signaling (AID 588513; active means well fitted curve in the direction sought with a large enough effect in the signal ratio, with a control signal flat, not every such curve was filed as active; the % refers to the signal ratio; further: on the % scale 0 is the no-effect control and ±100 the full control effect)
Sequence of Estrogen receptor (Homo sapiens) (P03372 whole entry, looked up): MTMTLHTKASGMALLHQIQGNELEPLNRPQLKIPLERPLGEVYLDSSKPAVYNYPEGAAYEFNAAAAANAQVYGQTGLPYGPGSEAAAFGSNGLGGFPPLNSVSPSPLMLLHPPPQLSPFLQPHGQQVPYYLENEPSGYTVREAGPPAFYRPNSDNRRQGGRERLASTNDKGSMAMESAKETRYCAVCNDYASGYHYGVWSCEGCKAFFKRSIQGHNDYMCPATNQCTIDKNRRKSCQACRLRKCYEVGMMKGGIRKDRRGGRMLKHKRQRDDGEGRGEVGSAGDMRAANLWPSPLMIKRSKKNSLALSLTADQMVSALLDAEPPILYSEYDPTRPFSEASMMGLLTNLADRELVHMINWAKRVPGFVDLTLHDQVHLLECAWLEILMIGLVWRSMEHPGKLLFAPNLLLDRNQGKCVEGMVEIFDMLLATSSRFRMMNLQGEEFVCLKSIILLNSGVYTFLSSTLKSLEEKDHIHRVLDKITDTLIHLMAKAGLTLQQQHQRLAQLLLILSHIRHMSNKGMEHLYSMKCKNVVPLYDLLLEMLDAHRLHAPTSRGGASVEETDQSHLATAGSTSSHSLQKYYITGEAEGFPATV
Summary of the method: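 ER-alpha-UAS-bla GripTite HEK 293 cells in 2% charcoal/dextran-treated FBS medium; compounds titrated (1:2, duplicate), then stimulated with 0.5 nM 17-beta-estradiol for 18 h at 37C. CCF4 beta-lactamase fluorescence; Hill-fit IC50 and efficacy.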

[2] = target: Estrogen receptor (Homo sapiens) (UniProt P03372); test: qHTS assay for small molecule agonists of estrogen receptor alpha signaling (AID 588514);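 further: 0% = vehicle only and 100% = reference agonist; nearly all actives have a fitted effect of over 70% in size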
Summary of the method: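 Fluorescence from CCF4 cleavage reports ER-alpha-driven beta-lactamase expression in HEK 293 cells treated 18 hrs at 37 C. Data normalized to 17-beta-estradiol (20 nM) and DMSO, fitted to Hill equation.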

[3] = qHTS assay for small molecule antagonists of peroxisome proliferator-activated receptor delta signaling (AID 588535); conditions: HEK293T PPARd-UAS-bla, beta-lactamase FRET ratio, 18 h; 460 nm channel;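 further: cells co-treated with a PPAR-delta agonist as stimulator during compound exposure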
Summary of the method: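 Antagonist-mode qHTS using GeneBLAzer PPAR-delta-UAS-bla HEK293T cells; compound exposure 18 hrs at 37 C over a titration. Ratiometric CCF4 fluorescence at 460/530 nm; concentration-response points fitted to the Hill equation.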

[4] = target: Vitamin D3 receptor (Homo sapiens) (UniProt P11473); test: qHTS assay for small molecule antagonists of vitamin D receptor signaling (AID 588541);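 further: receptor activated by calcitriol during compound treatment; series mostly up to about 77 µM; on the % scale 0 is the no-effect control and ±100 the full control effect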
Sequence of Vitamin D3 receptor (Homo sapiens) (P11473 whole entry, looked up): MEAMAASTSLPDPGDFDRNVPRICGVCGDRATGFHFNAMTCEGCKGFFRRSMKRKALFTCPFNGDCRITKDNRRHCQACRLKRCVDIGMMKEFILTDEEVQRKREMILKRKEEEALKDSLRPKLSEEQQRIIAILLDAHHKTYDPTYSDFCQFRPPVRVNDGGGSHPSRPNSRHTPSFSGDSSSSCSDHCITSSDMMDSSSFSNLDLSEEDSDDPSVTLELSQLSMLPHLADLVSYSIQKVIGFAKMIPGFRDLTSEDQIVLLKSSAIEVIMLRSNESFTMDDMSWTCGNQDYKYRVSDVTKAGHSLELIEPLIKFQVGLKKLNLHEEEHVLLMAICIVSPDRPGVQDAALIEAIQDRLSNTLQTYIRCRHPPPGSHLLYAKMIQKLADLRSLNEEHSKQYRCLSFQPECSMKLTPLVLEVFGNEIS
Summary of the method: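 Antagonist-mode beta-lactamase reporter assay: HEK293T VDR-UAS-bla cells were exposed to titrated compound alongside 1-alpha,25-dihydroxyvitamin D3 at 3 nM final for 16 h. Values were normalized to the 50 nM agonist control and DMSO basal, with IC50 and efficacy from Hill equation fits.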

[5] = target: Vitamin D3 receptor (Homo sapiens) (UniProt P11473); test: qHTS assay for small molecule agonists of vitamin D receptor signaling (AID 588543);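 further: 0% = DMSO basal and 100% = reference agonist control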
Summary of the method: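 VDR-UAS-bla HEK293T cells, 2000/well, 2% charcoal-stripped FBS; compound titration 16 h at 37 C; CCF4 beta-lactamase ratio read. Normalized to 50 nM 1-alpha,25-dihydroxyvitamin D3 (100%) and DMSO; Hill fit gives EC50, efficacy.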

[6] = qHTS assay for small molecule agonists of retinoid X receptor alpha signaling (AID 588544); conditions: HEK293T RXRa-UAS-bla, beta-lactamase reporter, 18 h; 530 nm emission;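 on activation: 0% = DMSO basal wells and 100% = reference agonist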
[7] = target: Retinoic acid receptor RXR-alpha (Homo sapiens) (UniProt P19793); test: as above
Sequence of Retinoic acid receptor RXR-alpha (Homo sapiens) (P19793 whole entry, looked up): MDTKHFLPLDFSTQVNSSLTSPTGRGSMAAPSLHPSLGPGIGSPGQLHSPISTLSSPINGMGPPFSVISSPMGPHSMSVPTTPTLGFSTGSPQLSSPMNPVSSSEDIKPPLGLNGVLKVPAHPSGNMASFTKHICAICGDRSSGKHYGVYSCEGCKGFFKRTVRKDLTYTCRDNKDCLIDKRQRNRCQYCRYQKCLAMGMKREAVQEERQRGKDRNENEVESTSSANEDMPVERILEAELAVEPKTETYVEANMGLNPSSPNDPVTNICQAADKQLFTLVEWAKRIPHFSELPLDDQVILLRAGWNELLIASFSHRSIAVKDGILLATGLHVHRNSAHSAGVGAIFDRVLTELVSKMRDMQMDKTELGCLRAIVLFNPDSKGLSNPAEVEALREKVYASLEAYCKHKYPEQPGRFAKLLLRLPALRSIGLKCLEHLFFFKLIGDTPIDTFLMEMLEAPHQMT

[8] = target: Thyroid hormone receptor beta (Homo sapiens) (UniProt P10828); test: qHTS assay for small molecule agonists of thyroid hormone receptor beta signaling (AID 588545);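 further: 0% = DMSO only and 100% = 10 nM T3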
Sequence of Thyroid hormone receptor beta (Homo sapiens) (P10828 whole entry, looked up): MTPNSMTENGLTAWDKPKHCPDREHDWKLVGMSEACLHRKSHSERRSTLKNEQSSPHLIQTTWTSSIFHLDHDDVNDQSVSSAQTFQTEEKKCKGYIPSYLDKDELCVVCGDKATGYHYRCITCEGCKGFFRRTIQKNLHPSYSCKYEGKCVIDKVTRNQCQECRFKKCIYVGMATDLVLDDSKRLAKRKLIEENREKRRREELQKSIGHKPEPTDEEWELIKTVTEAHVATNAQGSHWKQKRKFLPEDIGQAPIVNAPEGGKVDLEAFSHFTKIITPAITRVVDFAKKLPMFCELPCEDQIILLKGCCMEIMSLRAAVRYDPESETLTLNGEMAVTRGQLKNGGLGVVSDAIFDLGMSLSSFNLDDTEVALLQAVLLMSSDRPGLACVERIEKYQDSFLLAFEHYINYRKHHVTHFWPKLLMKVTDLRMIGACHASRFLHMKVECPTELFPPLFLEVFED
Summary of the method: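 Stimulation of a TR-driven beta-lactamase reporter was quantified in GripTite HEK 293 cells. Compound series ran for 18 hrs; curves were normalized to T3 and DMSO controls and fitted to yield EC50.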

[9] = qHTS assay for small molecule antagonists of retinoid X receptor alpha signaling (AID 588546; active means well fitted inhibition curve with a large enough effect in the signal ratio, with a control signal flat, not every such curve was filed as active; the % refers to the signal ratio;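 further: cells stimulated with 9-cis-retinoic acid as agonist; on the % scale 0 is the no-effect control and ±100 the full control effect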); conditions: HEK293T RXRa-UAS-bla, beta-lactamase ratio, antagonist mode; measured here: W530 green channel, cytotoxicity proxy
Summary of the method: (§1)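 Beta-lactamase reporter inhibition, read as CCF4 fluorescence ratio (ex 405, em 460/530 nm) after 2 h at RT. HEK293T UAS-bla cells, 2500/well, were stimulated with 9-cis-RA at 500 or 100 nM final alongside test compound for 18 h at 37 C.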

[10] = target: Retinoic acid receptor RXR-alpha (Homo sapiens) (UniProt P19793); test: as above; conditions: HEK293T RXRa-UAS-bla, beta-lactamase ratio, antagonist mode
Summary of the method: as §1

[11] = target: Thyroid hormone receptor beta (Homo sapiens) (UniProt P10828); test: qHTS assay for small molecule antagonists of thyroid hormone receptor beta signaling (AID 588547; active means well fitted inhibition curve with a large enough effect in the signal ratio, with a control signal flat, not every such curve was filed as active; the % refers to the signal ratio;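 further: cells stimulated with 0.4 nM T3 agonist during compound exposure; series mostly up to about 77 µM; on the % scale 0 is the no-effect control and ±100 the full control effect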); conditions: TR-UAS-bla HEK293, beta-lactamase ratio, antagonist mode, 18 h
Summary of the method: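 Inhibition of T3-driven (0.4nM final) beta-lactamase reporter activity was measured over 0.59 nM to 92 uM compound after 18 h at 37 C. The cells were GripTite HEK293 TR-UAS-bla in charcoal/dextran-stripped serum, with CCF4 ratio read-out and IC50 from Hill fits.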

[12] = qHTS assay for environmental chemicals that activate the Aryl hydrocarbon Receptor (AhR) signaling pathway (AID 651777; active means well fitted curve in the direction sought with a large enough effect; an effect the other way counts as inactive or inconclusive; further: % of control where 0% means no effect; nearly all actives have a fitted effect of over 15% in size); conditions: 1A2-DRE human hepatoma cells, luciferase, 24 h; activation: stronger effect = higher value
Summary of the method: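 Human hepatoma 1A2-DRE cells, stably carrying a dioxin response element and CYP1A2 promoter driving luciferase, were exposed to compounds for 24 hr at 37 C and 5% CO2. Luciferase signal was then read after 30 min One-Glo at room temperature.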

[13] = target: Peroxisome proliferator-activated receptor alpha (Homo sapiens) (UniProt Q07869); test: qHTS assay for small molecule agonists of the peroxisome proliferator-activated receptor alpha (PPARalpha) signaling pathway (AID 651778; active means well fitted curve in the direction sought with a large enough effect; an effect the other way counts as inactive or inconclusive; further: % of control where 0% means no effect); conditions: PathHunter PPARalpha complementation, chemiluminescence, 6 h; max response: stronger effect = higher value
Sequence of Peroxisome proliferator-activated receptor alpha (Homo sapiens) (Q07869 whole entry, looked up): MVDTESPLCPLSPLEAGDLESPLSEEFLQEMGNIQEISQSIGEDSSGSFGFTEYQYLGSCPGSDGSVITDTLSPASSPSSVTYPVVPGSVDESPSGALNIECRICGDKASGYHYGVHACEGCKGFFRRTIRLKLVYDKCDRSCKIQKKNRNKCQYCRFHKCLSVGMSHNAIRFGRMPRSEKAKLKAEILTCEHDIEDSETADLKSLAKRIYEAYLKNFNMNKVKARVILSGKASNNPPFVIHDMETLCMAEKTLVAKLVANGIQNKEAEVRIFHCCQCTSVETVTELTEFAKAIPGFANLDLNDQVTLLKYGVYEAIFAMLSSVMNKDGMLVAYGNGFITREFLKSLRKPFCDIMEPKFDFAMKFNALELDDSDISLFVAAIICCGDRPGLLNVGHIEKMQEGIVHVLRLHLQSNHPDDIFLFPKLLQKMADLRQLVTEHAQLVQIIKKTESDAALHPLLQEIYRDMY
Summary of the method: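 Chemiluminescence from complemented enzyme reported PPARalpha activation in cells after 6 hr of compound treatment at 37 C. The detection reagent was incubated for 60 min at room temperature, and compounds were scored as agonists.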

[14] = qHTS assay for small molecule agonists of the antioxidant response element (ARE) signaling pathway measured by Nrf2-dependant transcriptional activity (AID 720636; active means well fitted curve in the direction sought with a large enough effect in the repeat runs; an effect the other way counts as inactive or inconclusive; further: % of control where 0% means no effect)
Summary of the method: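 ARE-luc HepG2 cells carrying an Nrf2-responsive luciferase reporter were plated in medium with 1% dialyzed FBS, left 6 hr at 37 C to attach, then exposed to compound for 16 hr. Luciferase luminescence was read after ONE-Glo addition.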

[15] = qHTS assay for small molecule agonists of the antioxidant response element (ARE) signaling pathway measured by Nrf2-dependant transcriptional activity - cell viability counter screen (AID 720653; active means well fitted curve in the direction sought with a large enough effect in the repeat runs; an effect the other way counts as inactive or inconclusive; further: on the % scale 0 is the no-effect control and ±100 the full control effect); conditions: ARE-bla HepG2 viability, CellTiter-Glo ATP luminescence, 16 h; max response: stronger effect = lower value
Summary of the method: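 Cytotoxicity counter screen: intracellular ATP quantified by CellTiter-Glo luminescence in the same ARE-bla HepG2 plates, after 16 h compound exposure and a 2 h beta-lactamase substrate step.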

[16] = qHTS assay for cell viability of HEK293 cells (AID 743288; active means well fitted curve in the direction sought with a large enough effect; an effect the other way counts as inactive or inconclusive; further: on the % scale 0 is the no-effect control and ±100 the full control effect; nearly all actives have a fitted effect of over 50% in size); conditions: ATP luminescence (CellTiter-Glo), 18 h; max response: stronger effect = lower value
Summary of the method: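 Steps: plate 2,000 parental HEK293 cells per well; incubate ≥5 h, 37 C; add compounds in DMSO; incubate 18 h, 37 C; add CellTiter-Glo; wait 30 min at room temperature; read luminescence.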

[17] = qHTS assay for cell viability of the p53RE-bla HCT-116 cell line (AID 743292; active means well fitted curve in the direction sought with a large enough effect; an effect the other way counts as inactive or inconclusive; further: on the % scale 0 is the no-effect control and ±100 the full control effect; nearly all actives have a fitted effect of over 55% in size)
Summary of the method: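 CellSensor p53RE-bla HCT-116 cells, 4,000/well, preincubated 5 h at 37 C, then exposed to compounds in DMSO for 16 h at 37 C. Viability read as CellTiter-Glo luminescence (intracellular ATP) after 30 min at room temperature.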

[18] = target: Nuclear receptor subfamily 1 group I member 2 (Rattus norvegicus) (UniProt Q9R1A7); test: qHTS assay for small molecule activators of the rat pregnane X receptor (rPXR) signaling pathway (AID 651751; call rule not given here; further: 0% is about no effect); conditions: rPXR reporter cells, luciferase (One-Glo), 24 h
Sequence of Nuclear receptor subfamily 1 group I member 2 (Rattus norvegicus) (Q9R1A7 whole entry, looked up): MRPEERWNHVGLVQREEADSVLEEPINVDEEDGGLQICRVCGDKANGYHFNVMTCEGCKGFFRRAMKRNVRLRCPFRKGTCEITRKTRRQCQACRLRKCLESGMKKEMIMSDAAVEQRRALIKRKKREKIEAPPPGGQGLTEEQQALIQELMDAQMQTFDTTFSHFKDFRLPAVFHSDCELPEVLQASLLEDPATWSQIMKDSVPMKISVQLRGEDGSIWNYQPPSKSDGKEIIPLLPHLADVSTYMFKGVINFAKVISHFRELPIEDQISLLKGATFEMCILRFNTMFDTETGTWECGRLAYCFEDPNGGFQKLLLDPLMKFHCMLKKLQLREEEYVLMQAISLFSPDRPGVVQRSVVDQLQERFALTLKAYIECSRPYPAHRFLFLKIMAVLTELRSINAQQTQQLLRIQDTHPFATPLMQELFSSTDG

[19] = qHTS assay for small molecule activators of the human pregnane X receptor (PXR) signaling pathway (AID 720659; call rule not given here; further: 0% is about no effect)
[20] = qHTS assay for small molecule activators of the p53 signaling pathway (AID 651743; active means well fitted activation curve with a large enough effect in the signal ratio, not every such curve was filed as active; the % refers to the signal ratio; further: series mostly up to about 92 µM; % of control where 0% means no effect); conditions: HCT-116 p53RE-bla, beta-lactamase FRET ratio, 16 h; activation: stronger effect = higher value
Summary of the method: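 A beta-lactamase reporter under p53 response element control, stably carried by HCT-116 cells, reported pathway activation. Test compounds were applied for 16 hours at 37 C, and fluorescence was measured 2 hours after adding the B/G FRET substrate.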

Compound	Potency [1]	Potency [2]	max response [3]	Potency [4]	outcome [5]	max response [6]	Potency [7]	Potency [8]	max response [9]	max response [10]	activity change % (negative = inhibition) [11]	activation [12]	max response [13]	Potency [14]	max response [15]	max response [16]	Potency [17]	max response [18]	outcome [19]	activation [20]
C[Si](Cl)(Cl)[Si](C)(Cl)Cl	inactive	inactive	-5.47%	inactive	inactive	-10.2%	inactive	inactive	-10.7%	-4.71% (inactive)	3.73% (inactive)	0.351% (inactive)	-2.05% (inactive)	inactive	-3.61% (inactive)	-7.2% (inactive)	inactive	6.3% (inactive)	inactive	
CCC(=O)OCCc1ccccc1	inactive	inactive	20.5%	inactive		-7.14%	inactive		-6.4%	3.85% (inactive)	-6.7% (inactive)	2.12% (inactive)	-0.0633% (inactive)	inactive	0.747% (inactive)		inactive	-2.51% (inactive)	inactive	
CCCCOC(=O)c1ccccc1	inactive	inactive	0.0882%		inactive	-7.9%	inactive		-1.79%	3.76% (inactive)			-1.04% (inactive)	inactive	21.3% (inactive)	-6.32% (inactive)	inactive	-2.16% (inactive)	inactive	-4.18% (inactive)
C=Cc1ccc(P(c2ccccc2)c2ccccc2)cc1	inactive	inactive	16.9%	inactive	inactive	-3.97%	inactive	inactive	-0.204%	3.02% (inactive)	9.12% (inactive)	0.447% (inactive)	-0.0796% (inactive)	inactive	-10.4% (inactive)	-7.87% (inactive)	inactive	0.774% (inactive)	inactive	
C/C=C/C=C/CCCCCCCO	inactive	inactive	19.3%	inactive	inactive	11.1%	inactive		19.5%	-19.2% (inactive)	-0.935% (inactive)	-1.79% (inactive)	0.881% (inactive)	inactive	-8.82% (inactive)	-6.91% (inactive)	inactive	-0.307% (inactive)	inactive	
CCSC(=O)N(CC(C)C)CC(C)C	inactive	inactive	-16.2%	inactive	inactive	-8.61%	inactive	inactive	-7.79%	-2.54% (inactive)					-3.63% (inactive)	-1.7% (inactive)	inactive	2.63% (inactive)	inactive	-3.92% (inactive)
CCCC/C=C\CCCCCCCCO	inactive	inactive	56.8%	inactive	inactive	-17%	inactive	inactive	-4.18%	-9.15% (inactive)	3.63% (inactive)	0.183% (inactive)	2.88% (inactive)	inactive	-0.523% (inactive)	-8.96% (inactive)	inactive	12.2% (inactive)	inactive	0.706% (inactive)
Nc1cc(Cl)nc(C(=O)O)c1Cl	inactive	inactive	-21.2%	inactive	inactive			inactive	-11.4%	-3.66% (inactive)	12% (inactive)	1.56% (inactive)	-2.9% (inactive)	inactive	-4.32% (inactive)	1.25% (inactive)	inactive	2.09% (inactive)	inactive	
CC(C)c1ccc2cc(C(C)C)ccc2c1	inactive	inactive		inactive	inactive			inactive	-11.7%	-6.87% (inactive)	-11% (inactive)	1.48% (inactive)	-0.981% (inactive)		7.43% (inactive)	-0.947% (inactive)	inactive	1.57% (inactive)	inactive	
CNc1nc(=O)n(C2CCCCC2)c(=O)n1C	inactive	inactive	8.32%	inactive	inactive	-10.1%	inactive		-10.4%	4.07% (inactive)		2.39% (inactive)		inactive	3.71% (inactive)	-6.85% (inactive)	inactive	-0.0446% (inactive)	inactive	0.353% (inactive)
NCCCCCCCCCCCC(=O)O	inactive	inactive	20.5%	inactive	inactive	-5.4%	inactive		-12%	2.61% (inactive)	11.2% (inactive)	-1.28% (inactive)	-1.44% (inactive)	inactive	4.58% (inactive)		inactive	-0.534% (inactive)	inactive	
O=C(c1ccc(Cl)cc1)c1ccc(Cl)cc1	inactive	inactive	24.6%	inactive	inactive	6.29%	inactive	inactive	-11.4%	7.91% (inactive)		-0.153% (inactive)	-1.26% (inactive)	inactive	-5.32% (inactive)	-7.2% (inactive)	inactive	0.85% (inactive)	inactive	1.92% (inactive)
c1ccc2c(c1)Cc1ccccc1-2	inactive	inactive		inactive		-12.1%	inactive	inactive	-16.6%	-2.65% (inactive)	-15.6% (inactive)	1.34% (inactive)	-0.262% (inactive)	inactive	-7.29% (inactive)	-4.41% (inactive)	inactive	-3.34% (inactive)	inactive	
